The values below come from PubChem BioAssay (NCI).

This is part of a sample that, as a whole, favours compounds with a hit. Of some 79,000 tested, about 15% had one in any assay. Values without a mark were called inactive. Activity calls are given as the source filed them. Rule as the data show it: active = growth inhibition above about 70%; inactive = the rest.

A short description of experiment [1]: NCI Yeast Anticancer Drug Screen. Data for the rad50 strain (AID 155).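 Also: 0% = growth of vehicle-only cultures of the same strain.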 Conditions: S. cerevisiae rad50 strain growth inhibition, hits give high values. Summed up:
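Yeast carrying a defined DNA repair defect were exposed to test compounds, and growth was compared with vehicle-treated controls to give percent inhibition.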

Experiment [2] is described as follows: NCI Yeast Anticancer Drug Screen. Data for the mec2-1 strain (AID 157). Conditions: S. cerevisiae mec2-1 strain, hits give high values. Summed up: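 Vehicle-treated cultures served as reference for growth inhibition of compound-exposed mec2-1 yeast.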
The nature of experiment [3]: NCI Yeast Anticancer Drug Screen. Data for the sgs1 mgt1 strain (AID 161).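 Also: 0% = growth of cultures given vehicle only.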 Conditions: S. cerevisiae sgs1 mgt1 strain, hits give high values. Summed up: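 Genetically altered yeast, compound exposure, growth inhibition relative to vehicle.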
Experiment [4] is described as follows: NCI Yeast Anticancer Drug Screen. Data for the cln2 rad14 strain (AID 165).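 Also: 0% = growth equal to vehicle treated cultures.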 The settings on record: S. cerevisiae cln2 rad14 strain, hits give high values. Summed up: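 Each compound was tested on cln2 rad14 yeast. Inhibition of growth was calculated against vehicle-exposed controls.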
Experiment [5] is described as follows: NCI Yeast Anticancer Drug Screen. Data for the bub3 strain (AID 167). The settings on record: S. cerevisiae bub3 mutant strain, hits give high values. The procedure, abridged:
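Compounds were applied to a genetically altered yeast strain carrying a cell-cycle control defect. Growth inhibition was scored against vehicle-treated controls.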

Experiment [6] in a line: NCI Yeast Anticancer Drug Screen. Data for the mlh1 rad18 strain (AID 175). Conditions: S. cerevisiae mlh1 rad18 strain growth inhibition, hits give high values. Summed up:
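Vehicle-treated cultures served as the reference for growth inhibition in a yeast strain carrying DNA damage repair alterations exposed to each compound.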

Where [7] appears, read: at 5.0 µM (retest, dose inferred, filed as 0.5).
The mark [8] stands for this setting: at 50.0 µM (retest, dose inferred, filed as 5.0).

In the case of `CCCCC(CC)COP(=O)(OCC(CC)CCCC)OCC(CC)CCCC` (centres undefined), the growth inhibition in experiment [1] (setting [7]) was 0%; in experiment [1] (setting [8]), 7%; in experiment [1] (at 50.0 µM) it was 15.8%; in experiment [2] (setting [7]), 13%; in experiment [2] (setting [8]), -7%; in experiment [2] (at 50.0 µM), 10.6%. Further, the growth inhibition was 9% in experiment [3] (setting [7]); 18% in experiment [3] (setting [8]); -2.85% in experiment [3] (at 50.0 µM); 0% in experiment [4] (setting [7]); -3% in experiment [4] (setting [8]); 0.85% in experiment [4] (at 50.0 µM). Moreover, the growth inhibition in experiment [5] (setting [7]) was -5%; in experiment [5] (setting [8]) it was -11%; in experiment [5] (at 50.0 µM), -6.75%; in experiment [6] (setting [7]), -4%; in experiment [6] (setting [8]) it was -12%; in experiment [6] (at 50.0 µM), 29.1%.
For `COc1cc2c(cc1OC)c1c(OC)c(OC)cc3c1c1c2sc(=S)n1CC3`, the growth inhibition is 4% in experiment [1] (setting [7]); 59% in experiment [1] (setting [8]); 93% (active) in experiment [1] (at 50.0 µM); 14% in experiment [2] (setting [7]); 46% in experiment [2] (setting [8]); 96.9% (active) in experiment [2] (at 50.0 µM). For the same molecule, the growth inhibition in experiment [3] (setting [7]) is 11%; in experiment [3] (setting [8]) it was 55%; in experiment [3] (at 50.0 µM), 96.1% (active); in experiment [4] (setting [7]) it was 5%; in experiment [4] (setting [8]) it was 14%; in experiment [4] (at 50.0 µM), 93.8% (active). Moreover, the growth inhibition is 4% in experiment [5] (setting [7]); 33% in experiment [5] (setting [8]); 95.4% (active) in experiment [5] (at 50.0 µM); 5% in experiment [6] (setting [7]); 53% in experiment [6] (setting [8]); 99% (active) in experiment [6] (at 50.0 µM).
In the case of `O=C1CSC2(CCN(CCCN3c4ccccc4Sc4ccc(Cl)cc43)CC2)N1`, the growth inhibition in experiment [1] (setting [7]) was 8%; in experiment [1] (setting [8]), 100% (active); in experiment [1] (at 50.0 µM), 98.9% (active); in experiment [2] (setting [7]), -4%; in experiment [2] (setting [8]) it was 45%; in experiment [2] (at 50.0 µM), 99.1% (active). Also, the growth inhibition in experiment [3] (setting [7]) is 3%; in experiment [3] (setting [8]), 53%; in experiment [3] (at 50.0 µM) it was 99.3% (active); in experiment [4] (setting [7]), -11%; in experiment [4] (setting [8]), 100% (active); in experiment [4] (at 50.0 µM) it was 99% (active). In addition, the growth inhibition in experiment [5] (setting [7]) is -2%; in experiment [5] (setting [8]) it was 99% (active); in experiment [5] (at 50.0 µM), 97.5% (active); in experiment [6] (setting [7]), -17%; in experiment [6] (setting [8]) it was 99% (active); in experiment [6] (at 50.0 µM), 91.2% (active).
On to `Clc1ccc(SCCN2CCN(CCSc3ccc(Cl)cc3)CC2)cc1`, for which the growth inhibition in experiment [1] (setting [7]) is 76% (active); in experiment [1] (setting [8]), 98% (active); in experiment [1] (at 50.0 µM) it was 83.2% (active); in experiment [2] (setting [7]) it was 79% (active); in experiment [2] (setting [8]) it was 99% (active); in experiment [2] (at 50.0 µM), 77.9% (active). The growth inhibition was 92% (active) in experiment [3] (setting [7]); 99% (active) in experiment [3] (setting [8]); 94.2% (active) in experiment [3] (at 50.0 µM); 54% in experiment [4] (setting [7]); 98% (active) in experiment [4] (setting [8]); 86.9% (active) in experiment [4] (at 50.0 µM). The growth inhibition was 85% (active) in experiment [5] (setting [7]); 99% (active) in experiment [5] (setting [8]); 92.1% (active) in experiment [5] (at 50.0 µM); 88% (active) in experiment [6] (setting [7]); 99% (active) in experiment [6] (setting [8]); 96.6% (active) in experiment [6] (at 50.0 µM).
In the case of `CC(=O)/C(=C/n1c(=S)[nH]c2ccc([N+](=O)[O-])cc21)C(=O)Nc1ccc(Cl)cc1`, the growth inhibition was 1% in experiment [1] (setting [7]); -1% in experiment [1] (setting [8]); 10.9% in experiment [1] (at 50.0 µM); -9% in experiment [2] (setting [7]); 2% in experiment [2] (setting [8]); 6.75% in experiment [2] (at 50.0 µM). Further, the growth inhibition is 0% in experiment [3] (setting [7]); -5% in experiment [3] (setting [8]); 16.7% in experiment [3] (at 50.0 µM); -21% in experiment [4] (setting [7]); -17% in experiment [4] (setting [8]); 46.4% in experiment [4] (at 50.0 µM). Further, the growth inhibition in experiment [5] (setting [7]) was -4%; in experiment [5] (setting [8]), -2%; in experiment [5] (at 50.0 µM), 15.6%; in experiment [6] (setting [7]), 1%; in experiment [6] (setting [8]), -2%; in experiment [6] (at 50.0 µM) it was 22.3%.
Turning to `CCCCCC1OC1CC1OC1CCCCCCCC(=O)OC` (centres undefined), the growth inhibition in experiment [1] (setting [7]) was -2%; in experiment [1] (setting [8]), 1%; in experiment [1] (at 50.0 µM), 36.5%; in experiment [2] (setting [7]) it was -1%; in experiment [2] (setting [8]), -2%; in experiment [2] (at 50.0 µM), 18.8%. The growth inhibition in experiment [3] (setting [7]) is -4%; in experiment [3] (setting [8]), 4%; in experiment [3] (at 50.0 µM), 40.4%; in experiment [4] (setting [7]), -4%; in experiment [4] (setting [8]) it was -8%; in experiment [4] (at 50.0 µM), -27.4%. In addition, the growth inhibition is -1% in experiment [5] (setting [7]); -7% in experiment [5] (setting [8]); 50.1% in experiment [5] (at 50.0 µM); 4% in experiment [6] (setting [7]); 1% in experiment [6] (setting [8]); 59% in experiment [6] (at 50.0 µM).
For `CCc1cc(-c2ccco2)c(C#N)c(=S)n1C1OC(COC(C)=O)C(OC(C)=O)C(OC(C)=O)C1OC(C)=O` (centres undefined), the growth inhibition in experiment [1] (setting [7]) was -2%; in experiment [1] (setting [8]), -6%; in experiment [1] (at 50.0 µM), 3.05%; in experiment [2] (setting [7]), -15%; in experiment [2] (setting [8]) it was -7%; in experiment [2] (at 50.0 µM), 8.2%. The growth inhibition was -1% in experiment [3] (setting [7]); 6% in experiment [3] (setting [8]); -19.4% in experiment [3] (at 50.0 µM); 4% in experiment [4] (setting [7]); 22% in experiment [4] (setting [8]); 8.6% in experiment [4] (at 50.0 µM). Besides, the growth inhibition is 7% in experiment [5] (setting [7]); 21% in experiment [5] (setting [8]); -0.25% in experiment [5] (at 50.0 µM); -14% in experiment [6] (setting [7]); 5% in experiment [6] (setting [8]); 34.1% in experiment [6] (at 50.0 µM).
Consider `Cc1ccc(S(=O)(=O)Nn2c(S)c(C#N)c(-c3ccc([N+](=O)[O-])cc3)c(C#N)c2=O)cc1`, for which the growth inhibition in experiment [1] (setting [7]) was 25%; in experiment [1] (setting [8]) it was 59%; in experiment [1] (at 50.0 µM), 49.6%; in experiment [2] (setting [7]), 8%; in experiment [2] (setting [8]), 35%; in experiment [2] (at 50.0 µM), 46.6%. Moreover, the growth inhibition in experiment [3] (setting [7]) was 24%; in experiment [3] (setting [8]), 78% (active); in experiment [3] (at 50.0 µM), 72.3% (active); in experiment [4] (setting [7]), 43%; in experiment [4] (setting [8]), 43%; in experiment [4] (at 50.0 µM) it was 29.8%. The growth inhibition in experiment [5] (setting [7]) is 45%; in experiment [5] (setting [8]), 65%; in experiment [5] (at 50.0 µM), 54.6%; in experiment [6] (setting [7]), 19%; in experiment [6] (setting [8]), 46%; in experiment [6] (at 50.0 µM) it was 59%.
